Experimental data as given in PubChem BioAssay.
Several values for one entry are separate records, joined by “and”; a condition that tells them apart may be missing. Identical values can stand only once. Activity calls are given as the source filed them.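 How the source made its calls, unless noted: active means thallium flux through the channel raised or lowered by more than 3 SD from vehicle-only wells, actives on both sides; inactive means the rest.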

Columns and labels:
[1] = stimulators of nuclear beta-catenin in C2C12, primary screen, imaging, WNT3A-conditioned medium, mouse C2C12, NPC library (AID 1117326; in the data active means nuclear beta-catenin stimulation mostly above about 4.2%, no sharp cut-off; inactive means mostly below about 10%); settings: stronger effect = higher value
[2] = stimulators of insulin release from INS-1E, primary screen, cell-based, 5 mM glucose, NPC library (AID 1117329;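 active means compound raises insulin release from rat beta cells at 5 mM glucose, no numeric limit stated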); settings: rat INS-1E insulin secretion, at 10 µM, stronger effect = higher value
[3] = growth inhibition of GSK3B-pretreated HCT116 cells – cell-based, CellTiter-Glo, 0.2 to 20 µM (AID 1117336;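 active means compounds lowering colon cancer cell viability after pretreatment blocking the GSK3B kinase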); settings: HCT116 viability after GSK3B inhibitor, at 20 µM, stronger effect = higher value
[4] = inhibition of endothelial tube formation, primary screen, imaging, VEGF stimulated, CD31 staining, tube area, NPC library (AID 1117340;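 active means compound that reduces growth-factor-driven endothelial tube area in a mixed cell culture, no cutoff stated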); settings: VEGF-stimulated ADSC/ECFC co-culture, at 10 µM, stronger effect = higher value
[5] = glucagon-like peptide 1 release enhancers, primary assay, NCI-H716 cell line, NPC library (AID 1117341;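 active means compound raises GLP1 secretion from the human gut endocrine cells, with no numeric limit stated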); settings: NCI-H716 cells, at 10 µM, stronger effect = higher value
[6] = HCT116 colon cancer cell growth inhibition, primary screen, CellTiter-Glo luminescence, NPC library (AID 1117342;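 active means compounds that lower survival of HCT116 colon cancer cells in the luminescence readout, no numeric limit stated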); settings: at 20 µM (top of the series)
[7] = CellTiter-Glo luminescent readout of SW480 viability loss, NPC library primary (AID 1117343;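 active means compounds that lower viability of the colon cancer cells in the luminescence readout, with no numeric limit stated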); settings: CellTiter-Glo luminescence; at 20 µM (top of the series)
[8] = decreased DLD-1 cellular survival, CellTiter-Glo luminescent readout, NPC compound collection, primary HTS (AID 1117346;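 active means compounds that lower survival of DLD-1 colon cancer cells in the luminescence readout, no cutoff given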); settings: DLD-1 viability, CellTiter-Glo luminescence; at 20 µM (top of the series)
[9] = target: 6-phosphogluconate dehydrogenase, decarboxylating (Homo sapiens) (UniProt P52209); experiment: 6PGD enzyme inhibitors, primary screen, biochemical, human, recombinant enzyme, NADPH absorbance (AID 1159550;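 active means at least 20% inhibition of 6-phosphogluconate dehydrogenase activity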); settings: recombinant 6PGD, NADPH absorbance 341 nm; at 10 µM; stronger effect = higher value
6-phosphogluconate dehydrogenase, decarboxylating (Homo sapiens), sequence (P52209 whole entry, looked up): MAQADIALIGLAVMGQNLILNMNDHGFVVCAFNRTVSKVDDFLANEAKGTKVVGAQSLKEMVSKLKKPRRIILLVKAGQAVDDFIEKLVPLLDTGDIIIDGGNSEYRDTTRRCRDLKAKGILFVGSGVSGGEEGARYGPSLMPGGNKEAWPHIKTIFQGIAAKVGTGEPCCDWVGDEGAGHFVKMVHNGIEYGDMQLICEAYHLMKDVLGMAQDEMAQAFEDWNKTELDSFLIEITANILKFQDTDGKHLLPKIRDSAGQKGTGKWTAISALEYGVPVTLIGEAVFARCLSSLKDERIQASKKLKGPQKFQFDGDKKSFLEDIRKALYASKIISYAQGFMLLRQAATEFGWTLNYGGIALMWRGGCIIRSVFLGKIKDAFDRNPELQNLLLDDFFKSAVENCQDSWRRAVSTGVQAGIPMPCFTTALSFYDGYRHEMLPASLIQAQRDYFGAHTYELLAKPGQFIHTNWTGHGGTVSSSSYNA

[10] = modulation of C. elegans fzo-1 (AID 1259413; call rule not given here;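 further: fzo-1 mutant C. elegans worms in liquid wells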); settings: C. elegans fzo-1 modulator screen, mean read-out; stronger effect = higher value
[11] = differential killing of epithelial or mesenchymal cells, primary screen, imaging, PC-3E GFP, TEM4-18 mCherry, co-culture (AID 1345086;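 active means compounds killing one labelled cell type while sparing the other, by normalised counts and ratio limits, not self-fluorescent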;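 on all read-outs here: cells exposed to compound for 72 h before imaging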;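 on red/green cell ratio (normalised): normalised mesenchymal count divided by normalised epithelial count so high means epithelial killing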); settings: imaging cell counts, at 1 µM; for red/green cell ratio (normalised): actives lie on both sides, counts scaled to control wells, 1 = unselective
[12] = target: NAD(+) hydrolase SARM1 (Homo sapiens) (UniProt Q6SZW1); experiment: SARM1 TIR NADase inhibitors, cell lysate, NAD-Glo luminescence (AID 1508614;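 active means compound whose remaining NAD level is above about 45 nM, limit read from the data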); settings: SAM-TIR HEK293T lysate NADase, at 1 µM, stronger effect = higher value
NAD(+) hydrolase SARM1 (Homo sapiens), sequence (Q6SZW1 whole entry, looked up, the tested form may be a part): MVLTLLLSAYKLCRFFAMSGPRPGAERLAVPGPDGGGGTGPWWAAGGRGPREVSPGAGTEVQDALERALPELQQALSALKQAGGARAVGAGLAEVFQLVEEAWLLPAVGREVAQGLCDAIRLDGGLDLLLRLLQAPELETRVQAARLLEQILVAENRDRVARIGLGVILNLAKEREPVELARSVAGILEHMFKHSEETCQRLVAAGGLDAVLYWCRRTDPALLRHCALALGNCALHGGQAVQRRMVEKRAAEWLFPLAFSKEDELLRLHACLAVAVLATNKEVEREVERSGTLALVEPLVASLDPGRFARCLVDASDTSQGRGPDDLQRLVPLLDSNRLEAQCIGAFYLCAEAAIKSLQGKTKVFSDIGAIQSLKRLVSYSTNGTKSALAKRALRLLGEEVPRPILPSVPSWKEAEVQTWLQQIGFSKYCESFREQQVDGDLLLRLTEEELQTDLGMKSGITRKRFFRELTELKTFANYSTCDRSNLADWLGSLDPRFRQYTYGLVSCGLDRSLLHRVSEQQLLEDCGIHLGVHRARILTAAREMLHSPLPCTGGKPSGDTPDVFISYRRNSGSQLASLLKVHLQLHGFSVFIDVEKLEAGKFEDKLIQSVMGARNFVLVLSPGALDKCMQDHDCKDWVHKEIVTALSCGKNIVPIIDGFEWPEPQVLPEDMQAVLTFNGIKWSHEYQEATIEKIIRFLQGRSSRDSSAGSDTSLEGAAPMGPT

[13] = target: Mitogen-activated protein kinase 7 (Homo sapiens) (UniProt Q13164); experiment: ERK5 transactivation activators in reporter cells, primary screen, cell-based, HTS (AID 1508626;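 active means luciferase signal above three times the same-plate solvent-only control wells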;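 further: luciferase driven by Gal4-ERK5 fusion binding five Gal4 sites before minimal TATA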); settings: HeLa Gal4-ERK5 transactivation, 18 h, at 5 µM, stronger effect = higher value
Mitogen-activated protein kinase 7 (Homo sapiens), sequence (Q13164 whole entry, looked up, the tested form may be a part): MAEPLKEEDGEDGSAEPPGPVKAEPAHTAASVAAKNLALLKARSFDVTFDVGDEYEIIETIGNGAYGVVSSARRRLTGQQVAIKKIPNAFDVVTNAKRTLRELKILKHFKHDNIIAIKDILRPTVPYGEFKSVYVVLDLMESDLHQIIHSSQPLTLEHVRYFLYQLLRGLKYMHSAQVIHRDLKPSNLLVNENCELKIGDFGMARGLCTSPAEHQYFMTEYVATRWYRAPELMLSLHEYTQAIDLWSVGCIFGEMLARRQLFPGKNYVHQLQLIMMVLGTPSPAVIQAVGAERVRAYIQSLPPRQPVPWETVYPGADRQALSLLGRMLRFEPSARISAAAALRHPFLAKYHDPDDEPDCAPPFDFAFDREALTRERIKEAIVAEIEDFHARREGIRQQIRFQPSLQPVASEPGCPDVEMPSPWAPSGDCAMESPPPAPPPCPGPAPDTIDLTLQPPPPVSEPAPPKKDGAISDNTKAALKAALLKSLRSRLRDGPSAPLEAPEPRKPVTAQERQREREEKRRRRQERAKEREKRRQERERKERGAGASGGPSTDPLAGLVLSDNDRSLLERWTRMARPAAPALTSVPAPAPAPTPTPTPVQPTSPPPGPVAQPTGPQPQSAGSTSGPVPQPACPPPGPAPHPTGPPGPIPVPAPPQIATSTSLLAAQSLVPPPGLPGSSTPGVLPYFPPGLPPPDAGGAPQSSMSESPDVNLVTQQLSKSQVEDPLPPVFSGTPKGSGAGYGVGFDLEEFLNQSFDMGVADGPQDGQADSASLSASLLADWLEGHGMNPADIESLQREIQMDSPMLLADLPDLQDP

[14] = ICB984 medulloblastoma cell growth inhibition, synergistic combos for chromothripsis tumors, cisplatin or BGB combos (AID 1671451; call rule not given here;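 further: cells exposed for 96 hours before readout; 0% = vehicle DMSO and 100% = killing by high DMSO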); settings: ICB984 medulloblastoma cells, drug combinations, stronger effect = higher value
F380Y = experiment: modulators of BK channel variants, profiling panel, selectivity assay, cell-based, U2OS BacMam, thallium flux, beta subunits (AID 1259406); settings: at 30 µM;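 further: initial slope of Thallos dye fluorescence rise after thallium is added; log ratio against the mean of 0.3% DMSO vehicle wells on the same plate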
F380Y/beta1 = experiment: as above; settings: at 30 µM
F380Y/beta2Delta = experiment: as above; settings: at 30 µM
[15] = survival rescue of mitochondrial mutant cells in low glucose, primary screen, MELAS cybrids, Rieske KO mouse fibroblasts, CellTiter-Glo (AID 1508586;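 active means mean z-score across replicates of 1.96 or higher in either the MELAS or the Rieske mutant cell line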;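 further: z relative to plate mean and SD of compound and empty wells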)
[16] = sensitizers of A549 cells to miR-34 induction, primary screen, imaging, A549 dox-inducible miR-34, nuclei and caspase counts (AID 1347080;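 active means compounds whose cell count with miR-34 switched on is under 0.7 times the count with it off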); settings: A549 miR-34 inducible, Hoechst nuclei count, 48 h
[17] = measured here: epithelial PC-3E GFP cell survival
[18] = measured here: mesenchymal TEM4-18 mCherry cell survival
[19] = MELAS cybrid survival, CellTiter-Glo 48 h, stronger effect = higher value
[20] = Rieske KO mouse fibroblast survival, CellTiter-Glo 72 h
[21] = stronger effect = lower value, cell number ratio, induced over uninduced
[22] = measured here: relative caspase fold change +Dox/-Dox
[23] = measured here: total cells with miR-34 induction, stronger effect = lower value
[24] = measured here: total cells without miR-34 induction

CCn1cc(C(=O)O)c(=O)c2cc(F)c(N3CCN(C)CC3)cc21
nuclear beta-catenin stimulation ([1]; at 10 µM): 3.6% (inactive)
nuclear beta-catenin stimulation ([1]; stimulation, at 2 µM): 1.2%
insulin secretion stimulation [2]: -0.5% (inactive)
viability decrease [3]: -12.5% (inactive)
tube area decrease [4]: 25.6% (inactive)
GLP1 secretion stimulation [5]: 3.5% (inactive)
inhibition of viability [6]: -14.7% (inactive)
viability decrease (inhibition) [7]: -27.3% (inactive)
viability decrease (inhibition) [8]: -10.3% (inactive)
inhibition [9]: 5% (inactive)
mean signal [10]: 261 (inactive)
red/green cell ratio (normalised) [11]: 1.22 (inactive)
normalised cell number [11, 17]: 1.13
normalised cell number [11, 18]: 1.38
remaining NAD [12]: 10 nM (inactive)
luciferase signal [13]: 56 AU (inactive)
inhibition ([14]; BGB IC20 combo, at 0.005 µM): -18.1% and 6.69%
inhibition ([14]; BGB IC40 combo, at 0.005 µM): -42.4% and -0.345%
inhibition ([14]; BGB IC40 combo, at 0.05 µM): -41% and 23.4%
inhibition ([14]; at 0.5 µM): -41.8% (inactive) and -20.7% (inactive)
inhibition ([14]; cisplatin combo, at 0.05 µM): -41% and 21.2%
inhibition ([14]; cisplatin combo, at 0.5 µM): -53.3% and -24%
inhibition ([14]; cisplatin combo, at 5 µM): -34.1% and -14.2%
inhibition ([14]; measured here: 5 uM single agent, at 5 µM): -3.29% and -1.89%
log fold change Tl+ flux (F380Y): -0.0273 (inactive)
log fold change Tl+ flux (F380Y/beta1): -0.000461 (inactive)
log fold change Tl+ flux (F380Y/beta2Delta): -0.0112 (inactive)

Cc1ccc(C)c(OCCCC(C)(C)C(=O)O)c1
nuclear beta-catenin stimulation ([1]; at 10 µM): 1.3% (inactive)
nuclear beta-catenin stimulation ([1]; stimulation, at 2 µM): 1.2%
insulin secretion stimulation [2]: -1% (inactive)
viability decrease [3]: 4.95% (inactive)
tube area decrease [4]: -9.2% (inactive)
GLP1 secretion stimulation [5]: 2.4% (inactive)
inhibition of viability [6]: -1.9% (inactive)
viability decrease (inhibition) [7]: 20.7% (inactive)
viability decrease (inhibition) [8]: 0.75% (inactive)
inhibition [9]: -2.35% (inactive)
mean signal [10]: 239 (inactive)
red/green cell ratio (normalised) [11]: 1.25 (inactive)
normalised cell number [11, 17]: 0.82
normalised cell number [11, 18]: 1.03
z-score [15, 19]: -0.269 (inactive) and 0.233 (inactive) and 0.482 (inactive)
z-score [15, 20]: 0.636 and -0.228 and 0.576
remaining NAD [12]: 10 nM (inactive)
luciferase signal [13]: 128 AU (inactive)
log fold change Tl+ flux (F380Y): 0.0531 (inactive)
log fold change Tl+ flux (F380Y/beta1): 0.07 (inactive)
log fold change Tl+ flux (F380Y/beta2Delta): 0.0499 (inactive)

O=S(=O)(O)CCS
nuclear beta-catenin stimulation ([1]; at 10 µM): 1.9% (inactive)
nuclear beta-catenin stimulation ([1]; stimulation, at 2 µM): 1.8%
insulin secretion stimulation [2]: 1.6% (inactive)
viability decrease [3]: 4.9% (inactive)
tube area decrease [4]: 11.9% (inactive)
GLP1 secretion stimulation [5]: 2.6% (inactive)
inhibition of viability [6]: -4.57% (inactive)
viability decrease (inhibition) [7]: -2.4% (inactive)
viability decrease (inhibition) [8]: -8.8% (inactive)
inhibition [9]: 6.93% (inactive)
mean signal [10]: 248 (inactive)
red/green cell ratio (normalised) [11]: 1 (inactive)
normalised cell number [11, 17]: 1.08
normalised cell number [11, 18]: 1.09
fold change [16, 21]: 0.934 (inactive) and 0.882 (inactive)
fold change [16, 22]: 3.36 and 0.596 and 4.13
cell count [16, 23]: 9790 and 9090 and 11400
cell count [16, 24]: 10500 and 9730 and 12900
z-score [15, 19]: -0.16 (inactive) and 0.426 (inactive)
z-score [15, 20]: 0.659 and -0.304
remaining NAD [12]: 10 nM (inactive)
luciferase signal [13]: 20 AU (inactive)
log fold change Tl+ flux (F380Y): -0.0468 (inactive)
log fold change Tl+ flux (F380Y/beta1): 0.0507 (inactive)
log fold change Tl+ flux (F380Y/beta2Delta): 0.0371 (inactive)

CC(C)(C)NCC(O)COc1cccc2c1C[C@H](O)[C@H](O)C2 (stereo partly drawn)
nuclear beta-catenin stimulation ([1]; at 10 µM): 1.8% (inactive)
nuclear beta-catenin stimulation ([1]; stimulation, at 2 µM): -0.2%
insulin secretion stimulation [2]: -1.2% (inactive)
viability decrease [3]: -26.3% (inactive)
tube area decrease [4]: 13.1% (inactive)
GLP1 secretion stimulation [5]: -1.3% (inactive)
inhibition of viability [6]: 4.4% (inactive)
viability decrease (inhibition) [7]: 2.8% (inactive)
viability decrease (inhibition) [8]: -5.7% (inactive)
inhibition [9]: 6.69% (inactive)
mean signal [10]: 269 (inactive)
red/green cell ratio (normalised) [11]: 1.06 (inactive)
normalised cell number [11, 17]: 1.04
normalised cell number [11, 18]: 1.1
fold change [16, 21]: 0.964 (inactive) and 0.863 (inactive)
fold change [16, 22]: 2.62 and 3.63
cell count [16, 23]: 10500 and 11100
cell count [16, 24]: 10900 and 12900
z-score [15, 19]: 0.625 (inactive)
z-score [15, 20]: -0.345
remaining NAD [12]: 10 nM (inactive)
luciferase signal [13]: 100 AU (inactive)
log fold change Tl+ flux (F380Y): 0.0119 (inactive)
log fold change Tl+ flux (F380Y/beta1): 0.00674 (inactive)
log fold change Tl+ flux (F380Y/beta2Delta): 0.0306 (inactive)

N[C@@H](C(=O)N[C@@H]1C(=O)N2C(C(=O)O)=C(Cl)CS[C@H]12)c1ccccc1
nuclear beta-catenin stimulation ([1]; at 10 µM): 0.3% (inactive)
nuclear beta-catenin stimulation ([1]; stimulation, at 2 µM): 1.1%
insulin secretion stimulation [2]: 1.9% (inactive)
viability decrease [3]: 12.5% (inactive)
tube area decrease [4]: -21% (inactive)
GLP1 secretion stimulation [5]: -1.7% (inactive)
inhibition of viability [6]: -1.63% (inactive)
viability decrease (inhibition) [7]: 26.8% (inactive)
viability decrease (inhibition) [8]: -20.5% (inactive)
inhibition [9]: -9.98% (inactive)
mean signal [10]: 277 (inactive)
red/green cell ratio (normalised) [11]: 1.23 (inactive)
normalised cell number [11, 17]: 0.9
normalised cell number [11, 18]: 1.1
fold change [16, 21]: 0.883 (inactive) and 0.884 (inactive)
fold change [16, 22]: 1.88 and 4.52
cell count [16, 23]: 8220 and 11700
cell count [16, 24]: 9320 and 13200
z-score [15, 19]: 0.0553 (inactive)
z-score [15, 20]: -0.142
remaining NAD [12]: 10 nM (inactive)
luciferase signal [13]: 32 AU (inactive)
log fold change Tl+ flux (F380Y): -0.0277 (inactive)
log fold change Tl+ flux (F380Y/beta1): -0.0714 (inactive)
log fold change Tl+ flux (F380Y/beta2Delta): -0.0661 (inactive)
